Test results from PubChem BioAssay (NCI).
Compounds without any hit were thinned out: in the full panel of roughly 83,000, 20% have a hit.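 Assay: single dose, 48 h. Readout: percent growth (0 = no net growth; negative = cell death). Active: <10.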 The source made the active and inactive calls.

Columns and labels:
Assay in all cases: NCI-60 one-dose screen, 48 h (100 = growth as untreated, 0 = no growth, -100 = all killed)
SR leukemia = settings: 10 µM unless noted
RPMI-8226 leukemia = settings: 10 µM unless noted
OVCAR-8 ovarian = settings: 10 µM unless noted
OVCAR-5 ovarian = settings: 10 µM unless noted
OVCAR-4 ovarian = settings: 10 µM unless noted
SK-OV-3 ovarian = settings: 10 µM unless noted
IGROV1 ovarian = settings: 10 µM unless noted
OVCAR-3 ovarian = settings: 10 µM unless noted
HS 578T breast = settings: 10 µM
NCI/ADR-RES ovarian = settings: 10 µM unless noted
T-47D breast = settings: 10 µM unless noted
BT-549 breast = settings: 10 µM unless noted
MDA-MB-435 melanoma = settings: 10 µM unless noted
SW-620 colon = settings: 10 µM unless noted
MCF7 breast = settings: 10 µM unless noted
HCT-116 colon = settings: 10 µM unless noted
HCC-2998 colon = settings: 10 µM
KM12 colon = settings: 10 µM unless noted

Measured: growth

Cc1cccc(NC(=O)[C@@H]2c3ccccc3C(=O)N(c3ccc(Cl)cc3)[C@H]2c2ccc(Cl)cc2)n1
inactive: SR leukemia 34.5% | RPMI-8226 leukemia 24.5% | OVCAR-8 ovarian 51.2% | OVCAR-5 ovarian 78.7% | OVCAR-4 ovarian 45.1% | SK-OV-3 ovarian 55.1% | IGROV1 ovarian 73.5% | OVCAR-3 ovarian 61.8% | HS 578T breast 72.4% | NCI/ADR-RES ovarian 47.8% | T-47D breast 41.6% | BT-549 breast 63.3% | MDA-MB-435 melanoma 46.6% | SW-620 colon 40.6% | MCF7 breast 40.9% | HCT-116 colon 26.2% | HCC-2998 colon 50.6% | KM12 colon 34.5%

CN1CCN(CC(=O)Nc2ccc(-c3nc4ccccc4s3)cc2)CC1
active: SR leukemia 6.26%
inactive: RPMI-8226 leukemia 88.1% | OVCAR-8 ovarian 91.3% | OVCAR-5 ovarian 72.9% | OVCAR-4 ovarian 87.3% | SK-OV-3 ovarian 94.2% | IGROV1 ovarian 80.6% | OVCAR-3 ovarian 99.2% | HS 578T breast 93.7% | NCI/ADR-RES ovarian 85.6% | T-47D breast 54.1% | BT-549 breast 80.7% | MDA-MB-435 melanoma 25.4% | SW-620 colon 102% | MCF7 breast 36.8% | HCT-116 colon 70.9% | HCC-2998 colon 77.3% | KM12 colon 85.6%

COc1ccc2c(c1OC)C(=O)O[C@@H]2[C@H]1c2c(c(C#CC#Cc3ccc(F)c(F)c3)c3c(c2OC)OCO3)CCN1C
inactive: SR leukemia 60.2% | RPMI-8226 leukemia 67.3% | OVCAR-8 ovarian 87.9% | OVCAR-5 ovarian 96.5% | OVCAR-4 ovarian 99.9% | SK-OV-3 ovarian 76% | IGROV1 ovarian 90.1% | OVCAR-3 ovarian 104% | HS 578T breast 101% | NCI/ADR-RES ovarian 89.3% | T-47D breast 69.6% | BT-549 breast 78.2% | MDA-MB-435 melanoma 89.7% | SW-620 colon 104% | MCF7 breast 94% | HCT-116 colon 59.8% | HCC-2998 colon 88.5%

Cc1cc2c(-c3nc4ccccn4c3N)c(O)c(O)cc2c(O)c1-c1c(C)cc2c(-c3nc4ccccn4c3N)c(O)c(O)cc2c1O
active: RPMI-8226 leukemia 9.18% | SK-OV-3 ovarian -10.4% | HCT-116 colon 9.9%
inactive: SR leukemia 26.9% | OVCAR-8 ovarian 19.9% | OVCAR-5 ovarian 36.7% | OVCAR-4 ovarian 33.7% | IGROV1 ovarian 28.9% | OVCAR-3 ovarian 26.5% | HS 578T breast 37.6% | NCI/ADR-RES ovarian 26.4% | T-47D breast 14.6% | BT-549 breast 21.2% | MDA-MB-435 melanoma 13.4% | SW-620 colon 22.7% | MCF7 breast 10.7% | HCC-2998 colon 30.7%

NC(=O)N1N=C(c2ccc(Cl)cc2)CC1c1cn(-c2ccccc2)nc1-c1ccc(Cl)cc1 (centres undefined)
inactive: SR leukemia 67.3% | RPMI-8226 leukemia 70.9% | OVCAR-8 ovarian 36.8% | OVCAR-5 ovarian 94.6% | OVCAR-4 ovarian 14% | SK-OV-3 ovarian 50.9% | IGROV1 ovarian 68.8% | OVCAR-3 ovarian 78.1% | HS 578T breast 50.8% | NCI/ADR-RES ovarian 47.8% | T-47D breast 45.6% | BT-549 breast 98.9% | MDA-MB-435 melanoma 75.2% | SW-620 colon 84.8% | MCF7 breast 63.7% | HCT-116 colon 31.9% | HCC-2998 colon 78.6% | KM12 colon 62.7%

CC(N)C(Cc1ccc(Cl)cc1)c1ccc(Cl)cc1 (centres undefined)
active: SR leukemia -9.14% | HCC-2998 colon -6.15%
inactive: RPMI-8226 leukemia 25.3% | OVCAR-8 ovarian 71.5% | OVCAR-5 ovarian 77.9% | OVCAR-4 ovarian 71.7% | SK-OV-3 ovarian 81.9% | IGROV1 ovarian 77.8% | OVCAR-3 ovarian 87.2% | HS 578T breast 71.6% | NCI/ADR-RES ovarian 87.5% | T-47D breast 54.8% | BT-549 breast 77.6% | MDA-MB-435 melanoma 56.5% | SW-620 colon 57.3% | MCF7 breast 91.1% | HCT-116 colon 35% | KM12 colon 63%

C=CC[n+]1c(/C=C2\Sc3ccccc3N2C)sc(-c2ccccc2)c1-c1ccccc1
inactive: OVCAR-8 ovarian 15.1% | OVCAR-5 ovarian 21.9% | OVCAR-4 ovarian 23.8% | IGROV1 ovarian 36.7% | OVCAR-3 ovarian 15.1% | HS 578T breast 56.9% | NCI/ADR-RES ovarian 85% | BT-549 breast 11.9% | SW-620 colon 22.1% | HCT-116 colon 12% | HCC-2998 colon 29.4% | KM12 colon 14%
active: SR leukemia 1.88% | RPMI-8226 leukemia 0.0474% | SK-OV-3 ovarian -15% | T-47D breast 5.7% | MDA-MB-435 melanoma 5.39% | MCF7 breast 6.39%

Cc1[nH]n(C(N)=S)c(=O)c1N=Nc1ccc(S(=O)(=O)Nc2ccncn2)cc1
inactive: SR leukemia 111% | RPMI-8226 leukemia 47.2% | OVCAR-8 ovarian 106% | OVCAR-5 ovarian 111% | OVCAR-4 ovarian 95.1% | SK-OV-3 ovarian 100% | IGROV1 ovarian 67.3% | OVCAR-3 ovarian 99% | HS 578T breast 86.2% | NCI/ADR-RES ovarian 104% | T-47D breast 109% | BT-549 breast 143% | MDA-MB-435 melanoma 136% | SW-620 colon 102% | MCF7 breast 88.1% | HCT-116 colon 112% | HCC-2998 colon 105% | KM12 colon 99.5%

COC(=O)[C@]12CC[C@@H](C)[C@H](C)[C@@H]1C1=CC[C@@H]3[C@@]4(C)C(C#N)=CC(C)=C4CC[C@@]3(C)[C@]1(C)CC2
inactive: SR leukemia 68% | RPMI-8226 leukemia 76.7% | OVCAR-8 ovarian 103% | OVCAR-5 ovarian 91.9% | OVCAR-4 ovarian 88.3% | SK-OV-3 ovarian 99.3% | IGROV1 ovarian 106% | OVCAR-3 ovarian 88.9% | HS 578T breast 97.5% | NCI/ADR-RES ovarian 89.2% | T-47D breast 68.2% | BT-549 breast 98.7% | MDA-MB-435 melanoma 88.1% | SW-620 colon 87.2% | MCF7 breast 90.1% | HCT-116 colon 68.4% | HCC-2998 colon 80% | KM12 colon 84.6%

[2H]C1([2H])[C@H](C)O[C@H](C)C([2H])([2H])N1c1ccc(NC(=O)c2cccc(-c3ccc(OC(F)(F)F)cc3)c2C)cn1
inactive: SR leukemia 56.4% | RPMI-8226 leukemia 53.3% | OVCAR-8 ovarian 79.1% | OVCAR-5 ovarian 100% | OVCAR-4 ovarian 65.8% | SK-OV-3 ovarian 63.2% | IGROV1 ovarian 65.2% | OVCAR-3 ovarian 84.6% | HS 578T breast 88.2% | NCI/ADR-RES ovarian 58.4% | T-47D breast 41.7% | BT-549 breast 63.9% | MDA-MB-435 melanoma 73.4% | SW-620 colon 90% | MCF7 breast 66.8% | HCT-116 colon 56.9% | HCC-2998 colon 82.4% | KM12 colon 73.2%

Cc1sc2c(c1C)c(=O)nc1c(-c3nc(-c4ccccc4)cs3)n[nH]n12
inactive: SR leukemia 90.5% | RPMI-8226 leukemia 93.8% | OVCAR-8 ovarian 99.8% | OVCAR-5 ovarian 109% | OVCAR-4 ovarian 106% | SK-OV-3 ovarian 89.6% | IGROV1 ovarian 96.9% | OVCAR-3 ovarian 96.4% | HS 578T breast 93.4% | NCI/ADR-RES ovarian 96.1% | T-47D breast 83.9% | BT-549 breast 110% | MDA-MB-435 melanoma 107% | SW-620 colon 97.3% | MCF7 breast 91.2% | HCT-116 colon 100% | HCC-2998 colon 101% | KM12 colon 99.4%

CCOC(=O)C1=C(C)NC(=O)NC1c1cc(=O)oc2ccc(C)cc12 (centres undefined)
inactive: SR leukemia 97.1% | RPMI-8226 leukemia 97.5% | OVCAR-8 ovarian 102% | OVCAR-5 ovarian 107% | OVCAR-4 ovarian 106% | SK-OV-3 ovarian 104% | IGROV1 ovarian 103% | OVCAR-3 ovarian 110% | HS 578T breast 109% | NCI/ADR-RES ovarian 102% | T-47D breast 94.5% | BT-549 breast 111% | MDA-MB-435 melanoma 117% | SW-620 colon 108% | MCF7 breast 91.3% | HCT-116 colon 100% | HCC-2998 colon 96.2% | KM12 colon 101%

O=C(Cn1ccnc1)Nc1ccc(-c2nc3ccccc3s2)cc1
inactive: SR leukemia 36.5% | RPMI-8226 leukemia 52% | OVCAR-8 ovarian 80.3% | OVCAR-5 ovarian 104% | OVCAR-4 ovarian 34.8% | SK-OV-3 ovarian 87.8% | IGROV1 ovarian 68.9% | OVCAR-3 ovarian 62.2% | HS 578T breast 86.9% | NCI/ADR-RES ovarian 88.2% | T-47D breast 51.4% | BT-549 breast 65.1% | MDA-MB-435 melanoma 81.6% | SW-620 colon 99.8% | MCF7 breast 61.3% | HCT-116 colon 68.2% | HCC-2998 colon 94.9% | KM12 colon 84.4%

Clc1ccc2c(NCCCNCc3ccc4c(c3)OCO4)ccnc2c1
active: SR leukemia -22.9% | T-47D breast -0.471% | MDA-MB-435 melanoma -34.6% | HCC-2998 colon 5.99%
inactive: RPMI-8226 leukemia 22% | OVCAR-8 ovarian 30.7% | OVCAR-5 ovarian 85.8% | OVCAR-4 ovarian 59.1% | SK-OV-3 ovarian 71.2% | IGROV1 ovarian 57.3% | OVCAR-3 ovarian 63.7% | HS 578T breast 78.9% | NCI/ADR-RES ovarian 74.3% | BT-549 breast 51.5% | SW-620 colon 28.9% | MCF7 breast 31.5% | HCT-116 colon 36.5% | KM12 colon 65.4%

CN(C)CCn1c(=O)c2c3cc4c(cc3n(CCN(C)C)c2c2ccc(Cl)cc21)OCO4
inactive: RPMI-8226 leukemia 44.7% | OVCAR-8 ovarian 31.7% | OVCAR-5 ovarian 81.4% | OVCAR-4 ovarian 61.3% | SK-OV-3 ovarian 41.3% | IGROV1 ovarian 38.4% | OVCAR-3 ovarian 83.5% | HS 578T breast 84.7% | NCI/ADR-RES ovarian 31.4% | T-47D breast 57.2% | BT-549 breast 63.6% | MDA-MB-435 melanoma 70.7% | MCF7 breast 21.3% | HCC-2998 colon 81.7% | KM12 colon 45.1%
active: SR leukemia -13.5% | SW-620 colon -14.7% | HCT-116 colon -79.4%

CCN(CC)CCCC(C)Nc1cc(-c2ccc(C(F)(F)F)cc2)c(C#N)c2nc3ccccc3n12 (centres undefined)
inactive: OVCAR-8 ovarian 11.8% | OVCAR-5 ovarian 11.7% | SK-OV-3 ovarian 74.3% | IGROV1 ovarian 26.1% | OVCAR-3 ovarian 93.5% | NCI/ADR-RES ovarian 32.2% | SW-620 colon 12.2% | MCF7 breast 14.1% | HCC-2998 colon 16.6% | KM12 colon 36.5%
active: SR leukemia -17.4% | RPMI-8226 leukemia -19.9% | OVCAR-4 ovarian -27.9% | HS 578T breast -19.1% | T-47D breast -8.16% | BT-549 breast -10.7% | MDA-MB-435 melanoma -64.8% | HCT-116 colon 3.28%

Cc1nn(-c2nc3ccccc3[nH]2)c2c1C(c1ccc(O)cc1)CC(=O)N2 (centres undefined)
inactive: SR leukemia 53.7% | RPMI-8226 leukemia 101% | OVCAR-8 ovarian 55.3% | OVCAR-5 ovarian 109% | OVCAR-4 ovarian 112% | SK-OV-3 ovarian 84.3% | IGROV1 ovarian 75.9% | OVCAR-3 ovarian 93.2% | HS 578T breast 28.1% | NCI/ADR-RES ovarian 88.5% | T-47D breast 88.7% | BT-549 breast 92.7% | MDA-MB-435 melanoma 104% | SW-620 colon 93.5% | MCF7 breast 109% | HCT-116 colon 101% | HCC-2998 colon 123% | KM12 colon 60.3%
